What all share (experiment): DAPPL (digital affinity profiling via proximity ligation, sequencing); 10 mM Tris-HCl pH 7.5, 50 mM NaCl, 1 mM DTT, 4% glycerol, room temperature, 30 min; GST-TFs on glutathione beads, 16-mer random dsDNA library, 0.1% formaldehyde crosslink after washing; high values mean tight binding
The target of one assay is T1, FEV (Homo sapiens, UniProt Q99581 1-238).
T1 sequence: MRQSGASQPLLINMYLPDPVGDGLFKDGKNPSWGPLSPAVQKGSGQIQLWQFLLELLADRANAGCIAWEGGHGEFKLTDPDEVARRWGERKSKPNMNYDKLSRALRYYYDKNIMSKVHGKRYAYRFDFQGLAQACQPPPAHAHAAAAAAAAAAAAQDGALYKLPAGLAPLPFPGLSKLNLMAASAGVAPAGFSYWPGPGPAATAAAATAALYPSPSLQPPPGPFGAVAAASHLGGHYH
Particulars: protein: recombinant; tags: N-terminal GST; dsDNA, one strand shown. The method in brief: (§1)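 Binding signal is each hexamer's read frequency for a factor divided by its frequency in the tag-only sample. The factors were GST-fused human transcription factors from yeast, captured on glutathione beads, DNA-barcoded and pooled with that sample. Pools were incubated with 200 nmole of a random double-stranded 16-mer DNA library in Tris/NaCl/DTT/glycerol buffer at room temperature for 30 min, then washed, crosslinked with 0.1% formaldehyde, proximity-ligated with BsaI/T4 ligase (1 h, 37 °C), PCR-amplified and sequenced on an Illumina NextSeq500.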

In a further assay the target is ETV5 (Homo sapiens, UniProt P41161 1-510). To be noted: protein: recombinant; tags: N-terminal GST; dsDNA, one strand shown. The gist of the method:
as §1

For the next assay, the target named is HSF1 (Homo sapiens, UniProt Q00613 1-529). Particulars: protein: recombinant; tags: N-terminal GST; chain copies: 3; dsDNA, one strand shown. The gist of the method: as §1
Sequence of HSF1 (Q00613 whole entry): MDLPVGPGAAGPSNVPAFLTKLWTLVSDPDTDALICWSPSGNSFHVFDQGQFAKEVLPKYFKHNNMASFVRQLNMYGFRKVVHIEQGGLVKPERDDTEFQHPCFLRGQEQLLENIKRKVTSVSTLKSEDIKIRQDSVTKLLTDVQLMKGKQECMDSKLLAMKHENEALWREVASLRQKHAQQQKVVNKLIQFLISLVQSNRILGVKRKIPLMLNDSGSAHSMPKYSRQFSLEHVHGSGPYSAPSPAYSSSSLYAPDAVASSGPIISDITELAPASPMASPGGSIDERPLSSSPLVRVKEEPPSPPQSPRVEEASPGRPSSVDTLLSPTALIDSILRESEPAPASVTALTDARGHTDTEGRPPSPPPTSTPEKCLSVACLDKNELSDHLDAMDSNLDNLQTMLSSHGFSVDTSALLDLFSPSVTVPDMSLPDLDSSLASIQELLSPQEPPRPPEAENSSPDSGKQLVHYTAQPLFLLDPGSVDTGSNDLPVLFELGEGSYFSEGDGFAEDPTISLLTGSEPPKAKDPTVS
A further assay addresses T2, SPIC (Homo sapiens, UniProt Q8N5J4 1-248).
T2 sequence: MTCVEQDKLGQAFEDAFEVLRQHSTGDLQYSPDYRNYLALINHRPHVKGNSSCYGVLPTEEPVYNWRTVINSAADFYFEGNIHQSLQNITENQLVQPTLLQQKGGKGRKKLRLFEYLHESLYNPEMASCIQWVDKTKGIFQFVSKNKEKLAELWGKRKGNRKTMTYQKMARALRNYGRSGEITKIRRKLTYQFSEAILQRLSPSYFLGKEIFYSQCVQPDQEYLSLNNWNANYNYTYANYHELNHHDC
Particulars: protein: recombinant; tags: N-terminal GST; dsDNA, one strand shown. The method in brief: as §1

Another assay addresses ELF4 (Homo sapiens, UniProt Q99607 1-663). Particulars: protein: recombinant; tags: N-terminal GST; dsDNA, one strand shown. The gist of the method:
as §1

For the next assay, the target named is T3, ELK4 (Homo sapiens, UniProt P28324-2 1-405).
T3 sequence: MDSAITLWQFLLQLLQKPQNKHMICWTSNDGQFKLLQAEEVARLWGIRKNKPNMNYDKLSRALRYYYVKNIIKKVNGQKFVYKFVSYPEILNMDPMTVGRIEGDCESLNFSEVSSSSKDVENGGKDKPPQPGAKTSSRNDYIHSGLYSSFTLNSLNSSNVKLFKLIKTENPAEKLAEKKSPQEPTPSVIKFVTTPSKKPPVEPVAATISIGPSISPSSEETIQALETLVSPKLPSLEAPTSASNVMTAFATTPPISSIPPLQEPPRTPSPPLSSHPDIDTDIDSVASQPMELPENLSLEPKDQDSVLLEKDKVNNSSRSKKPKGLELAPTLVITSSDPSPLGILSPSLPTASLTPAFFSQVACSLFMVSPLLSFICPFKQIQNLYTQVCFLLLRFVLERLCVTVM
To be noted: protein: recombinant; tags: N-terminal GST; dsDNA, one strand shown. The method in brief: as §1

In a further assay the target is T4, ETV2 (Homo sapiens, UniProt O00321 1-342).
T4 sequence: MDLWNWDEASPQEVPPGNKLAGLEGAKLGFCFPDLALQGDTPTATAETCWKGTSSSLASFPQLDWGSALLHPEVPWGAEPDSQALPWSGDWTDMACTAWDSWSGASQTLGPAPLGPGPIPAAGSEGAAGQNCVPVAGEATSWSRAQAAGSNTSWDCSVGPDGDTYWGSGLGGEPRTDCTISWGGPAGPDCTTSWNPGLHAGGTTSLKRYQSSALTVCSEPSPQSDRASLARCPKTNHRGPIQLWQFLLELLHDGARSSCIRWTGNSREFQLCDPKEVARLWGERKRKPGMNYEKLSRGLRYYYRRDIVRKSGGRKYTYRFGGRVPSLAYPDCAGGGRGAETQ
Particulars: protein: recombinant; tags: N-terminal GST; dsDNA, one strand shown. The method in brief: as §1

A further assay has as its target T5, ELF3 (Homo sapiens, UniProt P78545 1-371).
T5 sequence: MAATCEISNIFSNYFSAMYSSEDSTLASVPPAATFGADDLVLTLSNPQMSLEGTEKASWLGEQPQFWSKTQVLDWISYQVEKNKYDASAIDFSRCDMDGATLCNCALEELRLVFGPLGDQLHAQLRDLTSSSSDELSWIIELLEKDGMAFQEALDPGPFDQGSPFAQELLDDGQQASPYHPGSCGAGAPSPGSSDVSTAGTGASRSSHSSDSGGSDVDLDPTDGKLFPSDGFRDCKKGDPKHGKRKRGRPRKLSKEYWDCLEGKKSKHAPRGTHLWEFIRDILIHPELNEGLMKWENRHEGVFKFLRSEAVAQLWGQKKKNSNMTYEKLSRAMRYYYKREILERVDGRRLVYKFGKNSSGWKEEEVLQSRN
Particulars: protein: recombinant; tags: N-terminal GST; dsDNA, one strand shown. The gist of the method:
as §1

For the next assay, the target named is CRX (Homo sapiens, UniProt O43186 1-299). Particulars: protein: recombinant; tags: N-terminal GST; dsDNA, one strand shown. The gist of the method: as §1
Sequence of CRX (O43186 whole entry): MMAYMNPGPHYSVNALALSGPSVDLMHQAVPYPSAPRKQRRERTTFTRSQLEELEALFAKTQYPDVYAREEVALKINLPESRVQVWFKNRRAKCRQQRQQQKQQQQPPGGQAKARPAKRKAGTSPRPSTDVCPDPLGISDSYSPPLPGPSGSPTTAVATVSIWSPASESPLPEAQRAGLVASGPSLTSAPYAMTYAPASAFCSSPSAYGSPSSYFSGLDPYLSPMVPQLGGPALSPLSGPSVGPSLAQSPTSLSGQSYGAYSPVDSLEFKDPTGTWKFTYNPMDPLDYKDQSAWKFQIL
In a further assay the target is ETV1 (Homo sapiens, UniProt P50549 1-477). To be noted: protein: recombinant; tags: N-terminal GST; dsDNA, one strand shown. The method in brief:
as §1

In a further assay the target is T6, ERF (Homo sapiens, UniProt P50548 1-548).
T6 sequence: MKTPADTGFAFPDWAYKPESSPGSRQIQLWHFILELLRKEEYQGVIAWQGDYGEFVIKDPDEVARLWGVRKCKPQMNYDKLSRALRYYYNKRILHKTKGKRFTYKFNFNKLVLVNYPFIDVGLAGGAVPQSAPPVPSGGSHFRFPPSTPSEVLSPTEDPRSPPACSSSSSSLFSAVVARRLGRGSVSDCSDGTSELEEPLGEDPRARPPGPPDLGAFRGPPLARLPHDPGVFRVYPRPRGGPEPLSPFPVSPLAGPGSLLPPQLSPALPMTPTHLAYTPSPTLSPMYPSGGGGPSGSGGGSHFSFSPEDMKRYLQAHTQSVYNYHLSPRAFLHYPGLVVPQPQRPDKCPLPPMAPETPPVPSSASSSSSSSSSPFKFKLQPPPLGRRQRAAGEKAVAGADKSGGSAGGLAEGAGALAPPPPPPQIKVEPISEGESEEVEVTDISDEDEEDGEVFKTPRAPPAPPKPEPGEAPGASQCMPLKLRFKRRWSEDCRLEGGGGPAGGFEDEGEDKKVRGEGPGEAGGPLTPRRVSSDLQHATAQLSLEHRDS
Particulars: protein: recombinant; tags: N-terminal GST; dsDNA, one strand shown. The gist of the method:
as §1

The next assay deals with T7, ETV3L (Homo sapiens, UniProt Q6ZN32 1-361).
T7 sequence: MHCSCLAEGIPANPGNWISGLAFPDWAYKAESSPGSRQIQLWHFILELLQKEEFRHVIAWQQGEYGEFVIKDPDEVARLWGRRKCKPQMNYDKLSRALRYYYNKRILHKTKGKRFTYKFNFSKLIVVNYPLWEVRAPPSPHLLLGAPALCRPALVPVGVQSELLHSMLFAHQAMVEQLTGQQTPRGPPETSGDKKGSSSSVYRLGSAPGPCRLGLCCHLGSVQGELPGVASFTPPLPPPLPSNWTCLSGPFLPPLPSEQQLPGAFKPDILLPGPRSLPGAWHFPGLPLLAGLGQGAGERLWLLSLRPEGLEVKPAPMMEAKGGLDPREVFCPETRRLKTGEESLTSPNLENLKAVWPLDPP
Particulars: protein: recombinant; tags: N-terminal GST; dsDNA, one strand shown. The method in brief: as §1

The next assay deals with T8, ETS2 (Homo sapiens, UniProt P15036 1-469).
T8 sequence: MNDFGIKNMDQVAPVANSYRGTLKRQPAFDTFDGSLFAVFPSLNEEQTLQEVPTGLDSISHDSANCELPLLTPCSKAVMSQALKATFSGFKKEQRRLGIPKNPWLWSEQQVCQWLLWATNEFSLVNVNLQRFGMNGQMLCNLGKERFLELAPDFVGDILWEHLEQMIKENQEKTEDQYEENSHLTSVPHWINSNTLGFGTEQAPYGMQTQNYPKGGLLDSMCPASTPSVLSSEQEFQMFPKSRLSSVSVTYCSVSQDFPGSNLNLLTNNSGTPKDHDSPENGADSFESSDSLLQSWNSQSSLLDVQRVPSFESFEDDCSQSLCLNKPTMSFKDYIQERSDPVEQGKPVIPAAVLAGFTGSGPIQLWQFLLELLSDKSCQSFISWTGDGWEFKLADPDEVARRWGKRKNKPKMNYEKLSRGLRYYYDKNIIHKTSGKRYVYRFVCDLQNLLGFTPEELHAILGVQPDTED
To be noted: protein: recombinant; tags: N-terminal GST; dsDNA, one strand shown. The gist of the method:
as §1

In the next assay the target is T9, SPDEF (Homo sapiens, UniProt O95238 1-335).
T9 sequence: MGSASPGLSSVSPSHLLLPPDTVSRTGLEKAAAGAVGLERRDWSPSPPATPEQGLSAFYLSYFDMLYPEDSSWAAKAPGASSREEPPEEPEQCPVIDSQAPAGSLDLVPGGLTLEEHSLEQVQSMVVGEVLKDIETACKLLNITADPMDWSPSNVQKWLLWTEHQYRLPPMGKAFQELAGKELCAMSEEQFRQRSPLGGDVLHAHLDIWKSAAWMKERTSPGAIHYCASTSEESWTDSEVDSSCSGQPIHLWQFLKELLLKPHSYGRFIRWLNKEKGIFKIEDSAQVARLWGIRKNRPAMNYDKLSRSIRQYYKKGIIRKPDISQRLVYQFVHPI
Particulars: protein: recombinant; tags: N-terminal GST; dsDNA, one strand shown. The gist of the method:
as §1

The target in a further assay is T10, ETV7 (Homo sapiens, UniProt Q9Y603 1-341).
T10 sequence: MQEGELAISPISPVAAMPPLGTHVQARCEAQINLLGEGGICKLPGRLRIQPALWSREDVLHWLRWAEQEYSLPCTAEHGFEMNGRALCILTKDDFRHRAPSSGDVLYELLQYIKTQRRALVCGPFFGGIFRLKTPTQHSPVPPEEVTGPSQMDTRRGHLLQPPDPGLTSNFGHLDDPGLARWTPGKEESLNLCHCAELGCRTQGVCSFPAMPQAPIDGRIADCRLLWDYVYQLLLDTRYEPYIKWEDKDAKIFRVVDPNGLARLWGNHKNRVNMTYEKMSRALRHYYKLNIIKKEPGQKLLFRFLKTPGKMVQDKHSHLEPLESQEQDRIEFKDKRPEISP
To be noted: protein: recombinant; tags: N-terminal GST; dsDNA, one strand shown. The method in brief:
as §1

Another assay concerns the target T11, ELF5 (Homo sapiens, UniProt Q9UKW6-2 1-255).
T11 sequence: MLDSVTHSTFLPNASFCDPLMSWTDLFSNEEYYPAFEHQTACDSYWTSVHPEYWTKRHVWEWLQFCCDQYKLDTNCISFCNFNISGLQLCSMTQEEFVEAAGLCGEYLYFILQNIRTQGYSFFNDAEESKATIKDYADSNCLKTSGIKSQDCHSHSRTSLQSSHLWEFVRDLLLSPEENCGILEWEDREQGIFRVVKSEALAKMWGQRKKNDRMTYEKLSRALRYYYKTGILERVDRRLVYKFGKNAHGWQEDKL
Particulars: protein: recombinant; tags: N-terminal GST; dsDNA, one strand shown. The method in brief: as §1

Another assay addresses T12, ETV3 (Homo sapiens, UniProt P41162-2 1-143).
T12 sequence: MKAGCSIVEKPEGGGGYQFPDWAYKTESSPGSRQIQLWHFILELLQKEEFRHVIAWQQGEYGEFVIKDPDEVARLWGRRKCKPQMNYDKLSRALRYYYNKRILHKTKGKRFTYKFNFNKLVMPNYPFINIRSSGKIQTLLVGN
To be noted: protein: recombinant; tags: N-terminal GST; dsDNA, one strand shown. The gist of the method: as §1

The next assay addresses ETV6 (Homo sapiens, UniProt P41212 1-452). Particulars: protein: recombinant; tags: N-terminal GST; dsDNA, one strand shown. The method in brief:
as §1

Sequence of ELF4 (Q99607 whole entry): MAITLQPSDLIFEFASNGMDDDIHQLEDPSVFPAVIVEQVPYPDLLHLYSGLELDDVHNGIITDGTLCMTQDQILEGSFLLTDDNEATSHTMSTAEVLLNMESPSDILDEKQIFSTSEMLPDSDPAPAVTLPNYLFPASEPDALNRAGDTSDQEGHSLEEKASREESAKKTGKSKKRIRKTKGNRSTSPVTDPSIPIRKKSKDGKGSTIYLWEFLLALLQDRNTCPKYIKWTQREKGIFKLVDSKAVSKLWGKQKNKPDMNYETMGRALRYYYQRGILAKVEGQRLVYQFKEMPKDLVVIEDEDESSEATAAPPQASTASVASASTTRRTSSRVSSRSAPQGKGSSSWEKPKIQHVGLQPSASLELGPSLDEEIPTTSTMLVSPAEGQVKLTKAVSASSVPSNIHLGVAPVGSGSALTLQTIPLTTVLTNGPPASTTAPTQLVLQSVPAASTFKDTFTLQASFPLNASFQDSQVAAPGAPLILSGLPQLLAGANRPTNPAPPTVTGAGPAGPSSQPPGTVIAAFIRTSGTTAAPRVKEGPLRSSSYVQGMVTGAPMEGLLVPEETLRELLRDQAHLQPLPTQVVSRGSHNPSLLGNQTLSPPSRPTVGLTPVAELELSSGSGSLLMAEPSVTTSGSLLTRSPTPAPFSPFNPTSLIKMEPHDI
Sequence of ETV5 (P41161 whole entry): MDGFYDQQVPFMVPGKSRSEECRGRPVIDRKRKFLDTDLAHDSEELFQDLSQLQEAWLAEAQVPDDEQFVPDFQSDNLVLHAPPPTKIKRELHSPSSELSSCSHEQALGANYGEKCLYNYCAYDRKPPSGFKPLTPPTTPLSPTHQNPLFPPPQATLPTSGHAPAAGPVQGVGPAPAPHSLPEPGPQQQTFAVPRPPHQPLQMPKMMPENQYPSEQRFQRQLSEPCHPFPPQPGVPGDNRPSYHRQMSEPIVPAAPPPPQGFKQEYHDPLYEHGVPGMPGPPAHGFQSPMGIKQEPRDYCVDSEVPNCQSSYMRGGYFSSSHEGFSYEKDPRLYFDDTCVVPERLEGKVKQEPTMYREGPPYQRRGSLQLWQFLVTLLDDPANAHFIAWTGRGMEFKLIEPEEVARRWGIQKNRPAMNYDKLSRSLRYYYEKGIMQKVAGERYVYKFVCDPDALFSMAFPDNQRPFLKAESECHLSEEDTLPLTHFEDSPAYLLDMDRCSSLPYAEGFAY
Sequence of ETV1 (P50549 whole entry): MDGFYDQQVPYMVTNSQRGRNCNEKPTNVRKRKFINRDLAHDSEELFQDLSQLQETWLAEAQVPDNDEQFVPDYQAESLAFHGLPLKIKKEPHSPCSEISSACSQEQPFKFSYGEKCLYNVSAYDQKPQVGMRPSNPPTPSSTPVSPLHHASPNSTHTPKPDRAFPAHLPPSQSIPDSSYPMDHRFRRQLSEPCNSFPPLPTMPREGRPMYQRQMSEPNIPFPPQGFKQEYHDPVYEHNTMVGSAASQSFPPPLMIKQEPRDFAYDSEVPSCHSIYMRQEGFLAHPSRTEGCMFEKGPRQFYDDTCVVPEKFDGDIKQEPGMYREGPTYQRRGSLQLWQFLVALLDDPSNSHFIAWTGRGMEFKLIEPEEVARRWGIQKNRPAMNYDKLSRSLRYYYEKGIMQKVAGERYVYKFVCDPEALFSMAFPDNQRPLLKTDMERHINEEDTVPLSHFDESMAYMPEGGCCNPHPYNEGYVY
Sequence of ETV6 (P41212 whole entry): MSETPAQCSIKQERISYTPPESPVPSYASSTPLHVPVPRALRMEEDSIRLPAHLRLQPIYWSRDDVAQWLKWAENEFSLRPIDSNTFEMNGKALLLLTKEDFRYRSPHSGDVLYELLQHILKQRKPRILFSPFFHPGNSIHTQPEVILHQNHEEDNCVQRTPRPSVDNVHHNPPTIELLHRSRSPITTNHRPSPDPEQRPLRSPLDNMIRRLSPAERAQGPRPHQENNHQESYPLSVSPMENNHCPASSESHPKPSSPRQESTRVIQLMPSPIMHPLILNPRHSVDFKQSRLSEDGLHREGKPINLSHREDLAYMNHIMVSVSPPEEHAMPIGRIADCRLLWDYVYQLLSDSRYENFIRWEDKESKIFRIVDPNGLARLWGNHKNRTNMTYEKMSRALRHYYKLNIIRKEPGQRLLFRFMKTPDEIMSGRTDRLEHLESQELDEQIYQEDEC

Turning to GCTTCA, the binding signal in the assay with FEV was 1.27 fold enrichment (6-mer frequency, TF over GST control); with ETV5 it was 1.24 fold enrichment (6-mer frequency, TF over GST control); with HSF1, 1.23 fold enrichment (6-mer frequency, TF over GST control); with SPIC, 1.3 fold enrichment (6-mer frequency, TF over GST control); in the assay with ELF4 it was 1.29 fold enrichment (6-mer frequency, TF over GST control); in the assay with ELK4, 1.36 fold enrichment (6-mer frequency, TF over GST control). Further, the binding signal with ETV2 is 1.29 fold enrichment (6-mer frequency, TF over GST control); with ELF3 it was 1.31 fold enrichment (6-mer frequency, TF over GST control); in the assay with CRX it was 1.1 fold enrichment (6-mer frequency, TF over GST control); with ETV1, 1.23 fold enrichment (6-mer frequency, TF over GST control); with ERF, 1.33 fold enrichment (6-mer frequency, TF over GST control); in the assay with ETV3L, 1.35 fold enrichment (6-mer frequency, TF over GST control). Further, the binding signal with ETS2 is 1.27 fold enrichment (6-mer frequency, TF over GST control); with SPDEF, 1.31 fold enrichment (6-mer frequency, TF over GST control); with ETV7, 1.34 fold enrichment (6-mer frequency, TF over GST control); with ELF5, 1.28 fold enrichment (6-mer frequency, TF over GST control); in the assay with ETV3, 1.24 fold enrichment (6-mer frequency, TF over GST control); with ETV6, 1.33 fold enrichment (6-mer frequency, TF over GST control).

The record behind these values is PMC7862700, “An all-to-all approach to the identification of sequence-specific readers for epigenetic DNA modifications on cytosine”.
